Here are results for 40 sequences from the supplement of paper PMC6555819.

The subject of this assay is VDR:RXRa (NR concentration 270 nM, RXRa partner concentration 90 nM). Put plainly: PBM binding z-score (relative to random genomic background probes); higher = stronger binding; sequences stand for … in GC…GCGATTGACAGCGTAGAATGAAGG
The protocol: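 Protein-binding microarray (Agilent 4x180K custom design, double-stranded 60-nt probes: 5' GC cap, 34-nt variable region, 24-nt constant primer region; full probe sequence given). Purified or IVT nuclear receptor:RXRα heterodimers (3:1 NR:RXRα, mostly 270:90 nM) or homodimers were incubated for 1 h in PBS with 2% milk and no ligand, then detected with Alexa488 antibodies. Fluorescence from o1-orientation probes (~5 replicates averaged) was converted to z-scores against 500 random hg19 background probes. Variable regions are seed direct-repeat (DR0–DR5) sites, all their single-nucleotide variants and half-site ablations.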
In turn, AGTAGTTGGTCAGCTGAGGTCACACACAATTCGG had a PBM binding z-score of 4.43.
As for ATATGTAGGTTATCGGCTCATTCAGTTTGCGCAT, the PBM binding z-score was found to be 0.802.
In turn, GATACAGGGTCAGCTAGCGGCCAGAGTATGGAAA had a PBM binding z-score of 2.49.
In the case of TTATATAGGTAAAGGTGAAAGTCGAACGATATGA, the PBM binding z-score is 1.07.
CCTAGCCGGCCAGGGTCACTCAAGCATTTCGCTT: the PBM binding z-score amounted to 2.37.
In turn, CGTCCAAGGTCATAGGAGGACAGTGAAGACAGAT had a PBM binding z-score of 5.21.
In the case of CCTATTAGTTGACCATAAGGGCAACCGAAGCTCG, the PBM binding z-score is 1.22.
With CCTAGCAGGGCAATCTGGGTCACTCAAGGCTTGA, the PBM binding z-score stood at 1.08.
As to CCTCGTAGGACAACAGGAGGTCAGAGCTGCCAGA, the PBM binding z-score came out at 1.64.
CAAATTAGGTCACGAAAGGTCAAAGTCGAATGAC gave a PBM binding z-score of 7.06.
The sequence CGACCAAGGTCATAGGAGGTCAGTGAAGACAGAT gave a PBM binding z-score of 6.59.
Take CCGACTGAGGCATAAGGTTACCATAAGCCAGCCC: the PBM binding z-score is 0.114.
Under AGAATGAGGTTACCATAGATCAGGGAAACGCTTG stands 0.941; under TCTCGGAGGACACGACAGGTCAGAGCTCGACATC, 0.875; under CCTCGGAGGACAACAGGAGGTCAGATCTGCCAGA, 1.72.
Regarding TCTCGGAGGACCCGAAAGGTCAGAGCTCGACATC, the PBM binding z-score turned out to be 2.45.
Sequence TCATATAGGAAAACAGGTGAAAGTCCGTAAGTTA yielded a PBM binding z-score of 1.
AGAATCAGGTTACCAAAGATCAGGGAAACGCTTG came in with a PBM binding z-score of -0.0357.
GCGACTGGGGCATCAGCAGGTTACCATGACTTAA registered a PBM binding z-score of -0.443.
On to TCATATAGGTAAATGCTAGGTGAACGTCCGATCT, for which the PBM binding z-score was 0.914.
On to CGTCCAAGGTCAGAGGTCAGTGAAGAGATGACGG, for which the PBM binding z-score came out at 5.16.
In the case of GGAACGAGGGCAAGTTGACAGCAGAGTTTGATGG, the PBM binding z-score amounted to 0.799.
Under TCTATTAGTTGAAGAGCAACCGACGAGTCCGTTT stands 0.538; under CCTTACGGATCACTGACAGGTTATAGCATTTGGA, 0.456.
For ACTAGTTGGTCAGCTGAGGTCACAGACAATTCGG, the PBM binding z-score was determined as 4.25.
In turn, TCATATAGGTATTACAGGTGAAAGTCGGCATCTA gave a PBM binding z-score of 1.34.
Consider GTACCAAGGTGAATAGGTAGTTGATGAGTAGGCG, for which the PBM binding z-score was -0.15.
Under CATTCAGGGTCAGCTAGGCCAGAGTAGGGACGGC stands 4.34.
CATACTGGGTCAGCTAGGCCAGAGTAGGGACGGC registered a PBM binding z-score of 1.19.
For the sequence AGAGTGAGGTTATTAAGATCAGGGAATTGCGGTC, the PBM binding z-score came to 2.49.
As to CCTACTGGGCCATTCCGAGGTCATTGATCATATG, the PBM binding z-score is 3.86.
Regarding CGAACTAGGTCATCCAGGACAGTGGATACATTGA, the PBM binding z-score amounted to 4.5.
Under CTACCAAGGTGAAAAAGGTCGTTGATTACTATTC stands 4.09; under ATCTCTACGTAAAGATAGTTCAGTGAATGCAAAT, 0.567; under ATCTCAAGGTAACCAAGTTCAGTGAATGCCGAAC, 5.03.
In the case of GCTAGCAGGCCATTAGGGTCACTCAATGACGGGC it was 4.6.
As to TCTTTTAGATCAATAGAGGTTAAGAAAGTGCGCT, the PBM binding z-score was 2.22.
In the case of CGAACTAGGTCAGTACAGGACAGTGAAGGATGAT it was 0.713; in that of TAGCCTAGGTCATGGGCCAGTCTACCACGCGAAC, 1.82.
Sequence CCTGCTAGGTCATGGCCAGCTAATCTACAGTATG registered a PBM binding z-score of 1.43.
